Drawing on PubChem BioAssay, this text covers composite z-score for 35 compounds.

Each structure is given as a SMILES string.

The experiment in a line: COS7 lysate on small-molecule microarray, probe aHis, 635 nm (AID 1123).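 Further: z-score combines 667nm fluorescence intensity with signal-to-noise per printed compound spot.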 The note with it: COS7 cell lysate, fluorescence, higher = more signal.
`COC(=O)[C@@H]1N=C(c2ccc(OCCCO)cc2)O[C@@H]1C` yielded a composite z-score of -0.223.

`C=C[C@H]1C(C(=O)OCC)=CC[C@@H](c2ccccc2)N1S(=O)(=O)c1ccc(C)cc1` showed a composite z-score of 1.67.

In turn, `CC(c1ccccc1)C(O)C1C=CC2C(=O)N(C)C(=O)C2N1Nc1ccccc1` (stereo not given) showed a composite z-score of 2.5.

As for `NC(=O)NCC#Cc1ccc2c(c1)[C@]1(C(=O)N2)[C@H](c2ccccc2OCCO)N2[C@H](c3ccccc3)[C@H](c3ccccc3)OC(=O)[C@H]2[C@@H]1C(=O)NC[C@H](O)c1ccccc1`, the composite z-score came out at 1.19.

`CCCCC[C@H]1OC[C@@]23C=C(Br)[C@@H](CC12)[C@@]1(CO1)C3=O` (stereo not given in full): the composite z-score was -0.0346.

For the compound `CCC#CCN(Cc1ccccc1Br)[C@H](/C=C/C1CC1)[C@@H](O)Cc1ccccc1`, the composite z-score was -0.408.

In the case of `COC(=O)C(CC#Cc1ccc2c(c1)[C@]1(C(=O)N2)[C@H](c2ccc(O)cc2)N2[C@H](c3ccccc3)[C@H](c3ccccc3)OC(=O)[C@H]2[C@@H]1C(=O)NC[C@H](O)c1ccccc1)C(=O)OC`, the composite z-score was 1.22.

Regarding `CCCCC(O)C1C=CC2C(=O)N(C)C(=O)C2N1N(c1ccccc1)c1ccccc1` (stereo not given), the composite z-score amounted to 2.73.

Regarding `O=C1[C@H]2C=C(I)[C@H](C[C@@H]2OCCOCCO)[C@@]12CO2`, the composite z-score was -0.477.

In turn, `C=CC[C@]1(C(=O)N2CCCCC2)N=C(c2ccc(OCCCO)cc2)O[C@H]1c1ccccc1CN=[N+]=[N-]` displayed a composite z-score of 2.31.

`COC(=O)[C@@]1(Cc2ccc(OC)cc2)[C@H]2c3cc(C(=O)N4CCCC4)n(CCO)c3C[C@H]2CN1C(=O)c1ccccc1`: the composite z-score came to 2.46.

Compound `C=CC[C@]1(C(=O)N2CCOCC2)COC(c2ccc(OCCCO)cc2)=N1` came in with a composite z-score of 3.27.

With `CN(C)C(=O)[C@]1(CCC(=O)OC(C)(C)C)N=C(c2ccc(OCCCO)cc2)O[C@@H]1c1ccccc1CN=[N+]=[N-]`, the composite z-score stood at 3.17.

Regarding `CO[C@H]1O[C@H](CO)[C@@H](OC(=O)Nc2ccc3c(c2)OCO3)[C@H](OC(=O)Nc2ccc3c(c2)OCO3)[C@@H]1OC(=O)Nc1ccc2c(c1)OCO2`, the composite z-score was 2.51.

With `C=C[C@@H](OC)[C@H](OC(=O)Nc1ccc(OC)cc1)c1ccc(O)c(F)c1`, the composite z-score is 1.93.

`COC(=O)c1c(CC[C@@H](CO)NC(=O)N[C@@H](C)Cn2cc(-c3ccccn3)nn2)oc(C(C)=O)c1C(=O)OC` came in with a composite z-score of 0.267.

In the case of `CCCC[C@@H](O)C1=C(COC)C[C@H]2C(=O)N(Cc3ccccc3)C(=O)[C@H]2[C@H]1CO`, the composite z-score is 0.368.

`CCCN1C(=O)[C@]2(Cc3ccccc31)N=C(c1ccc(OCCCO)cc1)O[C@@H]2c1ccccc1` came in with a composite z-score of 2.19.

`CCOC(=O)C[C@H]1[C@H](OC(=O)c2ccc(C(=O)c3ccccc3)cc2)[C@@H](NC(=O)C2CCCCC2)c2cc(OCCCO)ccc2N1C(=O)c1ccc2ccccc2n1` yielded a composite z-score of 1.05.

Regarding `COc1cccc(C)c1NC(=O)O[C@H]1[C@H](OC(=O)Nc2ccc3c(c2)OCO3)[C@@H](OC(=O)Nc2ccc3c(c2)OCO3)[C@@H](OC)O[C@@H]1CO`, the composite z-score came to 2.53.

Regarding `CC(C)(C)OC(=O)COc1cccc(C(=O)CCN2CCOCC2)c1`, the composite z-score worked out at 0.258.

`CC(C)NC(=O)[C@@]1(C)c2ccccc2C(=O)N(Cc2ccc(OC(F)(F)F)cc2)[C@H]1c1ccc(CO)cc1` displayed a composite z-score of 1.54.

`COc1cc2c(cc1O)C(c1cccs1)N(Cc1cc3c(cc1Br)OCO3)CC2` (stereo not given): the composite z-score worked out at 2.92.

`CCCCNC(=O)c1ccc(C#CC(C)(C)C)c(OC(C)=O)c1` came in with a composite z-score of -0.0302.

`CCCC1(C(=O)OC)C=C2C(=C(C)C(=O)C2C)CN1` (stereo not given) showed a composite z-score of 1.24.

The compound `O=C(C1N=C(c2ccc(OCCCO)cc2)N(c2ccccc2)O1)N1CCCCC1` (stereo not given) returned a composite z-score of 2.31.

For the compound `CCCCN1CC=CC23O[C@@H]4/C=C\CCC(C)OC(=O)C4[C@H]2C(=O)N(CCCO)[C@@H]3C1=O` (stereo not given in full), the composite z-score was -0.0462.

Compound `Cc1ccc(S[C@]2(C(=O)NCC(F)(F)F)CC(=O)N(Cc3cc(C(F)(F)F)cc(C(F)(F)F)c3)[C@@H]2c2ccc(CO)cc2)cc1` yielded a composite z-score of -0.551.

On to `COC(=O)[C@@]1(Cc2ccc(F)cc2)[C@H]2c3cc(C(=O)N(C)C)n(CCc4ccc(OC)c(Br)c4)c3C[C@H]2CN1C(=O)c1ccccc1`, for which the composite z-score stood at 1.44.

For `O=C(NCCN1CCOCC1)[C@@H]1c2ccccc2C(=O)N(Cc2ccccc2Cl)[C@H]1c1ccc(CO)cc1`, the composite z-score came to 0.0465.

In turn, `CCCCCN1CC=CC23O[C@@H]4/C=C\CCCOC(=O)C4[C@H]2C(=O)N(C(C)CO)[C@@H]3C1=O` (stereo not given in full) displayed a composite z-score of 0.626.

Consider `COc1ccc(CCNC(=O)[C@@H]2c3ccccc3C(=O)N(C3CCCCC3)[C@H]2c2ccc(CO)cc2)cc1`, for which the composite z-score came out at 2.15.

`C=CCNC(=O)[C@H]1[C@@H]2C(=O)O[C@@H](c3ccccc3)[C@@H](c3ccccc3)N2[C@@H](c2ccccc2OCCO)[C@]12C(=O)N(C(=O)OCCOC)c1ccc(C#CC3(O)CCCCCC3)cc12` came in with a composite z-score of 1.79.

`C#Cc1cc2ccccc2oc1=O` gave a composite z-score of 0.688.

As to `CCCC=C(CCC)[C@@H](NS(=O)(=O)CC12CCC(CC1=O)C2(C)C)c1ccc(C(=O)OC)cc1` (stereo not given in full), the composite z-score came to 2.12.
